Bioassay records as filed in PubChem.
The sample as a whole holds a higher share of hits than the screen did.
GFP derepression = epigenetic GFP locus derepression in mouse cells. mouse C127i GFP locus derepression, cytometry, 30 h. actives 0.09% (n = 68,000). Potency, µM (top dose mostly 46.1 µM). AID 597
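Derepression screen: silenced CMV-GFP reporter in murine C127i cells, 30 h compound incubation at 37 C, washed cells imaged by laser-scanning cytometer to enumerate GFP-expressing objects of 20 to 120 um.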
GBA mod = human lysosomal glucosylceramidase modulation; P04062; purified enzyme, resorufin glucoside fluorescence (screen aimed at inhibitors), 20 min; Potency, µM; actives 1.1% (n = 48,000); AID 360; in the data active = potency below about 15 µM; inconclusive = mostly about 16 µM to 33 µM;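 note: the screen sought inhibitors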
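Compounds titrated against 0.2 nM normal enzyme, 30 uM resorufin beta-D-glucopyranoside substrate, citrate/phosphate buffer with taurocholate and tween-20, pH 5.9. Reaction ran 20 min at room temperature; fluorescence (Ex 548/Em 600) gave AC50.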
HBB splicing = hemoglobin beta splicing modulation; Potency, µM (highest dose often 46.1 µM), actives largely listed as activators; actives 0.06% (n = 65,000); AID 925; HBB splicing reporter cell assay, activation; EGFP reporter with mutant IVS2-654 intron; response scale: normalised to 500 nM splice-correcting PNA
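HeLa cells stably expressing EGFP interrupted by mutant beta-globin intron 2 (IVS2-654), 500/well in 2% FCS. Treated with compound for 2 days at 37C. Splicing correction scored as total well GFP intensity (488 nm excitation, 500-520 nm emission); 500 nM antisense PNA served as control.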
UbGFP stabilizer = proteasome inhibitors stabilizing ubiquitin-GFP reporter. 67,000 tested, under 10 active. Potency, µM (highest dose often 45.9 µM), usual class: activators. Ubiquitin-GFP reporter cells, proteasome inhibition, GFP fluorescence; response scale: untreated = 0%, 10 µM MG-132 = 100%. AID 526; active = well fitted activation curve with a large enough effect, not every such curve was filed as active; inconclusive = small, poorly fitted or top-dose-only effect, or another doubt; inactive = no such curve, though single readings can be large or run the other way
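Proteasome block read as GFP accumulation: ubiquitin(G76V)-GFP U2OS cells exposed to compound (2.9 nM–46 uM) for 4 hr at 37 C. Normalization used untreated cells as 0% and 10 uM MG-132 as 100%; concentration-response curves fitted.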
Caspase-7 inhib = blocks human caspase-7 allosterically or competitively | Potency, µM (top dose mostly 57.5 µM), usual class: inhibitors | recombinant caspase-7, Ac-DEVD-AFC fluorescence rate | actives 0.02% (n = 75,000); active = well fitted inhibition curve with a large enough effect in the main read-out, with a control signal flat, not every such curve was filed as active; inconclusive = small, poorly fitted or top-dose-only effect, or a change in a side signal
Casp1 inh = blocks human caspase-1 allosterically or competitively. P29466. Caspase-1 enzyme, Ac-WEHD-AFC fluorogenic rate. Potency, µM (highest dose often 57.5 µM), usual class: inhibitors. actives 0.03% (n = 75,000). AID 900
Hits are given with their value; – = inactive; ? = inconclusive; · = no result given; [ ] = remark or other dose. Unless noted, calls come from the whole dose curve; as a rule, active = well fitted curve in the direction sought with a large enough effect; inconclusive = small, poorly fitted or top-dose-only effect, or another doubt; inactive = no such curve, though single readings can be large; an effect the other way counts as inactive or inconclusive.

SMILES | GFP derepression | GBA mod | HBB splicing | UbGFP stabilizer | Caspase-7 inhib | Casp1 inh
O=S(=O)(NCc1cn2ccsc2n1)c1ccc2c(c1)OCCO2 | – | · | – | – | – | –
CCOC(=O)N1CC=C2C(C#N)=C(N)C(C#N)(C#N)[C@H](c3ccccc3OCC)[C@H]2C1 | – | 8.5 | –[0.369 µM] | · | – | –
CCOc1ccc(CSC2=NCCN2)cc1Cl | – | 8.4 | · | – | – | –
COc1ccc(NC(=O)c2ccc3c(c2)C(=O)N(Cc2cccnc2)C3=O)c(OC)c1 | – | 5 | – | – | – | –
N[C@@]1(C(=O)O)CN[C@H](C(=O)O)C1 | – | · | · | – | – | –
COc1ccccc1-c1cc(C(=O)NCc2ccc(F)cc2)no1 | – | 9.9 | – | – | – | –
COc1ccccc1-c1cc(C(F)(F)F)nc(S(=O)(=O)CCCC(=O)Nc2cc(C)on2)n1 | – | 9.4 | – | – | – | –
CC(C)n1c(CNC(=O)c2ccccc2)nc2ccccc21 | – | 8.43 | – | – | – | –
COc1ccc(CN(C)CCc2ccccn2)cc1OC | – | – | – | – | – | –
CCCCCSc1nc2c(cnn2-c2ccccc2)c(=O)[nH]1 | – | 13 | – | – | – | –
CC(Sc1ccc2c(c1)OCCO2)C(=O)Nc1ccc2c(c1)OCO2 (stereo unspecified) | – | 15 | – | – | – | –
CCOC(=O)C1=C(c2ccccc2)NC(SCC(=O)Nc2ccc(C)cc2)=C(C#N)C1c1ccco1 (stereo unspecified) | – | 12 | – | – | – | –
CCCCOC(=O)c1ccc(NC(=O)CSc2nncn2C)cc1 | – | · | · | · | · | ·
COC(=O)c1c(C)n(-c2ccccc2)c2ccc(O)cc12 | – | – | – | – | – | –
FC(F)(F)c1cccc(CN2CCCCCC2)c1 | · | · | · | · | – | –
O=c1c2c(nc3nc(CCc4ccccc4)[nH]n13)CCC2 | – | – | – | – | – | –
CN(C)c1ccc(-c2nc3ccccc3n2C)cc1 | – | ? | – | – | – | –
COc1cccc(-c2nc3ccc(O)cc3c(=O)o2)c1 | – | 13 | – | – | – | –
Cc1noc(NS(=O)(=O)c2ccc(NC(=O)CCC3CCCC3)cc2)c1C | – | 15 | – | – | – | –
CC1CCc2c(sc3nc(SCC(=O)NCc4ccco4)nc(N)c23)C1 (stereo unspecified) | – | – | – | – | – | –
O=C(Nc1ccccc1)N1CCCC(c2nc(-c3cccs3)no2)C1 (stereo unspecified) | – | 0.71 | – | – | – | –
CCCCCCn1cnc2c(c1=O)c1nc3ccccc3nc1n2Cc1cccs1 | – | – | – | – | – | –
CCOc1cc(C2C(C(=O)OC(C)C)=C(C)N=C3SCCC(=O)N32)ccc1OC(C)=O (stereo unspecified) | – | 14 | · | – | – | –
CCN(CCCNC(=O)C1CCC(=O)N1Cc1ccc(F)cc1)c1cccc(C)c1 (stereo unspecified) | – | 15 | – | – | – | –
CN1C(=S)SC(C)(C)C1/[N+]([O-])=C/c1cccnc1 (stereo unspecified) | – | – | –[0.369 µM] | · | – | –
SMILES | GFP derepression | GBA mod | HBB splicing | UbGFP stabilizer | Caspase-7 inhib | Casp1 inh
COc1cc(-c2nnc(SCC(=O)c3cc(C)n(CC4CCCO4)c3C)o2)cc(OC)c1OC (stereo unspecified) | – | 13 | – | – | – | –
Cc1n[nH]c(C)c1N1C(=O)c2cccc3c(N4CCCCCC4)ccc(c23)C1=O | – | · | 16µM | – | ? | ·
Cc1sc2ncnc(Sc3nnnn3-c3ccccc3)c2c1C | – | 9.2 | – | – | – | –
CC1CCCCN1CCNc1nc(=S)[nH]c2ccccc12 (stereo unspecified) | – | · | – | – | – | –
COCCn1nnnc1SCC(=O)N1CCCCC1 | – | – | · | – | – | –
CCOCCCNC(=O)c1ccc2c(c1)ncn2C1CCCC1 | – | – | – | – | – | –
CCOc1ccc2[nH]c(=O)c(CN(Cc3cccs3)Cc3nnnn3C(C)(C)CC)cc2c1 | – | 15 | – | – | – | –
CC(=O)NC(Cc1ccc(F)cc1)C(=O)NC1CCN(c2nnnn2-c2ccccc2)CC1 (stereo unspecified) | – | 5.8 | – | – | – | –
COc1ccc(-c2nc3cnc(Nc4cccc(OC)c4)nc3n(Cc3cccs3)c2=O)cc1 | –[9.22 µM] | · | – | – | ? | ·
CC(C)C(=O)Nc1ccc(NC(=O)c2cc3ccccc3o2)cc1 | – | 9.8 | – | – | – | –
COC(=O)N1CCC2(CCCN(Cc3nccs3)C2)CC1 | –[9.22 µM] | · | – | – | – | –
O=C(O)c1cc(O)c2c(c1)[C@H]([C@H]1c3cc(C(=O)O)cc(O)c3C(=O)c3c(O[C@@H]4OC(CO)C(O)C(O)C4O)cccc31)c1cccc(O[C@@H]3OC(CO)C(O)C(O)C3O)c1C2=O (stereo partly specified) | · | · | · | · | 10µM | 25µM
CCOc1ccc(Nc2cc(C)nc(-n3nc(C)cc3C)n2)cc1 | 16µM | – | –[0.369 µM] | – | – | –
O=C(CN1CCN(Cc2ccccc2)CC1)N1CCCc2c1c(=O)oc1ccc(O)cc21 | – | 14 | – | – | – | –
N#CCSc1nc2ccc(N3CCCCC3)cc2c(=O)n1Cc1ccccc1 | – | 15 | – | – | – | ?
CC(=O)N=C1SC2CS(=O)(=O)CC2N1c1cccc(Cl)c1Cl (stereo unspecified) | – | – | –[0.369 µM] | – | – | –
CCOC(=O)c1c(C(C)(C)C)oc2ccc(OCC#N)cc12 | – | · | – | – | – | –
CCOc1ccc(NC(=O)C(CC)NC(=O)c2ccccc2CO)cc1 (stereo unspecified) | – | – | – | – | – | –
c1ccc2c(-c3nc(C4CCCCC4)no3)cc(-c3ccncc3)nc2c1 | – | – | –[0.369 µM] | – | – | –
CC1CCN(c2c(NCc3ccc(C(=O)NCc4cccnc4)cc3)c(=O)c2=O)CC1 | – | · | – | – | – | –
Cc1cc(NC(=O)CSc2nc3c(c(=O)n2-c2ccc(Cl)cc2)SCC3)no1 | – | 14 | – | – | – | –
O=C(Nc1ccc(Cl)cc1)N1CCC(c2nc(-c3cccs3)no2)CC1 | – | ? | · | – | – | –
CCN(CC)c1ccc2cc(-c3nc4ccccc4n3C)c(=O)oc2c1 | 10µM | · | ? | ? | ? | ·
COc1ccc(C)cc1N(CC(N)=O)S(=O)(=O)c1ccc(C)cc1 | – | · | –[0.0738 µM] | –[9.17 µM] | – | –
COc1ccccc1-c1nc2s/c(=C\c3cccs3)c(=O)n2n1 | – | 5.8 | –[0.369 µM] | – | – | –
